Experiments:
Assay in all cases: PBM binding z-score (relative to random genomic background probes); higher = stronger binding; sequences stand for … in GC…GCGATTGACAGCGTAGAATGAAGG
[1] = tested on: FXR:RXRa (NR concentration 270 nM, RXRa partner concentration 90 nM)
In short: (§1)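 Binding z-scores take random background probes as their reference. They come from custom Agilent 4×180K protein-binding microarrays incubated 1 h with ligand-free nuclear receptor dimers, with antibodies against each partner (one per run) detecting binding. Scanned fluorescence was regression-normalized.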

[2] = tested on: LXRa:RXRa (NR concentration 270 nM, RXRa partner concentration 90 nM)
In short: as §1

[3] = tested on: LXRa homodimer (NR concentration 270 nM)
In short: as §1

[4] = tested on: LXRb:RXRa (NR concentration 270 nM, RXRa partner concentration 90 nM)
In short: as §1

[5] = tested on: LXRb homodimer (NR concentration 270 nM)
In short: as §1

[6] = tested on: PPARa:RXRa (NR concentration 270 nM, RXRa partner concentration 90 nM)
In short: as §1

[7] = tested on: PPARg:RXRa (NR concentration 180 nM, RXRa partner concentration 90 nM)
In short: as §1

[8] = tested on: PPARg:RXRa 270nM:90nM, anti-RXR (NR concentration 270 nM, RXRa partner concentration 90 nM)
In short: as §1

[9] = tested on: PPARg:RXRa 30nM:10nM, anti-RXR (NR concentration 30 nM, RXRa partner concentration 10 nM)
In short: as §1

[10] = tested on: PPARg:RXRa 90nM:30nM, anti-RXR (NR concentration 90 nM, RXRa partner concentration 30 nM)
In short: as §1

[11] = tested on: PPARg:RXRa DBDmut IVT, anti-RXR (DBD mutation: RXRa K156A/R161A, NR concentration 270 nM, RXRa partner concentration 90 nM)
In short: as §1

[12] = tested on: PPARg:RXRa IVT, anti-PPARg (NR concentration 270 nM, RXRa partner concentration 90 nM)
In short: as §1

[13] = tested on: PPARg DBDmut:RXRa IVT, anti-PPARg (DBD mutation: PPARg1 K132A/R137A, NR concentration 270 nM, RXRa partner concentration 90 nM)
In short: as §1

[14] = tested on: PPARg DBDmut IVT, anti-PPARg (DBD mutation: PPARg1 K132A/R137A, NR concentration 270 nM)
In short: as §1

[15] = tested on: PPARg homodimer (NR concentration 180 nM)
In short: as §1

[16] = tested on: PXR:RXRa (NR concentration 270 nM, RXRa partner concentration 90 nM)
In short: as §1

[17] = tested on: PXR homodimer (NR concentration 270 nM)
In short: as §1

[18] = tested on: RARa:RXR (NR concentration 270 nM, RXRa partner concentration 90 nM)
In short: as §1

[19] = tested on: RARa homodimer (NR concentration 270 nM)
In short: as §1

[20] = tested on: RARb:RXRa (NR concentration 270 nM, RXRa partner concentration 90 nM)
In short: as §1

Row | Sequence | PBM binding z-score [1] | PBM binding z-score [2] | PBM binding z-score [3] | PBM binding z-score [4] | PBM binding z-score [5] | PBM binding z-score [6] | PBM binding z-score [7] | PBM binding z-score [8] | PBM binding z-score [9] | PBM binding z-score [10] | PBM binding z-score [11] | PBM binding z-score [12] | PBM binding z-score [13] | PBM binding z-score [14] | PBM binding z-score [15] | PBM binding z-score [16] | PBM binding z-score [17] | PBM binding z-score [18] | PBM binding z-score [19] | PBM binding z-score [20]
1 | CGAACGAGGGGATGAGTTGATAGCAAATGCCGAT | 0.0387 | -0.222 | -0.351 | -0.0303 | -0.345 | -0.335 | 0.733 | 0.0328 | -0.38 | -0.23 | 0.602 | 0.068 | 0.241 | 0.151 | 0.0087 | -0.392 | 0.00406 | -0.399 | 0.243 | -0.301
2 | CCAACTGGGGCAAGGTTACCATAACGCACAGCCA | 0.213 | 0.726 | -0.0339 | 0.872 | -0.862 | 2.49 | 4.28 | 4.62 | 2.01 | 4.22 | 5.12 | 5.51 | 0.138 | -0.27 | 0.543 | 0.378 | 0.0268 | 0.879 | 0.291 | 1.78
3 | AACTCTAGGTAAAGATAGTTCAGTGAATGCAAAT | 0.28 | 3.96 | 0.498 | 0.633 | -0.176 | 0.465 | 0.601 | 0.353 | 0.0247 | 0.245 | 2.43 | 1.47 | 1.03 | 0.24 | 0.547 | 0.755 | 0.513 | 0.462 | 0.929 | 0.576
4 | AGTCAAAGTTCATCTAGGTACCGTAAGATATGCT | 6.55 | 6.25 | 5.57 | 3.95 | 1.62 | 4.76 | 6.25 | 6.29 | 3.36 | 5.38 | 0.148 | 2.85 | 2.26 | 1.1 | 3.06 | 5.28 | 5.43 | 3.85 | 1.42 | 4.81
5 | CTCGAAAGATCGGTTGAGGTGAGTATACGGATAA | 0.238 | -0.622 | -0.531 | -0.146 | -0.43 | 0.0167 | -0.0366 | -0.226 | -0.244 | -0.262 | -0.303 | 0.165 | 0.37 | 0.142 | -0.353 | -0.0362 | -0.0981 | 0.657 | -0.222 | 0.00694
6 | CCTTACGGGTCACTGACAGGTTAGAGCATTTGGA | 5.51 | 3.9 | 0.227 | 3.04 | -0.348 | 5.19 | 4.35 | 4.64 | 1.58 | 3.02 | 3.5 | 3.63 | 0.322 | -0.672 | 2.02 | 3.32 | -0.369 | 4.51 | 0.501 | 3.95

— the supplement of paper PMC6555819
